Source: the supplement of paper PMC3334620
In all, about 33,000 sequences were measured (“E-score (-0.5 to 0.5)”: median about -0.017, highest 2% from about 0.3 on). Many of the other results were omitted from the sample, so the highest values are more common in it than they were.

The sequences below were run against T1, Sut1 (UniProt P53032) (assay: PBM E-score (8-mer binding enrichment) (E-score (-0.5 to 0.5)); higher = stronger / more preferred TF binding). Conditions: protein concentration: 200 nM; construct: GST-full length.
T1 sequence: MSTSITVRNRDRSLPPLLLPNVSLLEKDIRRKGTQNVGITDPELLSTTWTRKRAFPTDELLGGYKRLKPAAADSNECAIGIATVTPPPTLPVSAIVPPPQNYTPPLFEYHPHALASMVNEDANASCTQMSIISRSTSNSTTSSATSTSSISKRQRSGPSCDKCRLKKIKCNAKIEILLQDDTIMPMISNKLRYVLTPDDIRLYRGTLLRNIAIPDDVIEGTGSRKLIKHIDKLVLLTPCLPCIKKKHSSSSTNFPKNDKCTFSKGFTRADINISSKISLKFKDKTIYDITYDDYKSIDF
Protocol: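 Universal 'all 10-mer' protein binding microarrays (Agilent AMADID 015681) probed with GST-tagged S. cerevisiae TFs (full-length or DBD) made by in vitro transcription/translation (PURExpress), about 100-200 nM. Bound TF was detected with fluorescent anti-GST. Each ungapped 8-mer (which stands for itself and its reverse complement) is scored by the PBM enrichment score (E-score), a modified Wilcoxon-Mann-Whitney statistic from -0.5 to +0.5, computed with the Universal PBM Analysis Suite. Scale: above 0.35 generally sequence-specific binding.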

Sequence	PBM E-score
TAATCGTA	0.0634
TATAATAA	0.298
CACCGTGC	-0.263
GCAGCTCC	0.00727
AGGACTAG	-0.0577
CTGACATC	0.0186
ACCTTGCC	-0.0123
CTAGGAGC	-0.306
CTGCTATC	0.134
CAGGTTAG	-0.082
GACTCGCA	-0.0641
ACTTAAAC	0.241
CGCCGGAA	0.132
GCTTCGAC	-0.218
AAAATTAT	0.351
ATCCTTCG	0.0447
TGGAGCAA	-0.0175
GCAGAATA	-0.0687
GGTGTAGA	-0.149
GTCCGGAC	0.469
ATAATTAC	0.283
GACCCGGA	0.204
AGGCTGTG	-0.0562
ACGCAAAC	-0.0168
TATCCGCA	0.169

Sequence	PBM E-score
AGCTCGGC	-0.00249
AGTACCTG	0.0244
GTGTCCGA	0.149
ACCTTGCT	-0.0591
ATCTCGGC	0.13
AGAATTCA	0.115
TCTGATAA	-0.0508
AATTTTAA	0.295
CGCCGAAG	0.0368
CGGCTCAG	-0.117
AGCGGACC	0.00064
CTGCTTGA	-0.153
CAACGCAA	0.111
ACAGTCAA	-0.0644
ATGTCCGC	0.282
ATTTCGAC	0.0327
ACTTAGCC	-0.129
AGGAAAGA	0.0593
CTGGAGTA	0.0562
CTATCGGA	0.337
CCGGACAA	0.283
GTATACAA	0.179
CAGTTTGG	-0.198
GTCCTACA	-0.0165
ACATCTGC	-0.193

Sequence	PBM E-score
AGCATATA	0.102
GGGAATTA	0.143
ACGGAGAG	0.247
AACTAAAG	0.195
CGGTCTAG	-0.0195
ACGGACCT	0.339
AGCGGAGG	-0.201
ATTTAACA	0.213
AAAATTAC	0.237
CAATTCCA	-0.032
TAGTTAGA	0.169
GACGGAGA	0.277
ATAAATTA	0.326
CTTATATC	0.222
CACCGGTA	-0.12
ATAAATAG	0.295
GGCCGGAA	0.0761
GCATCGGC	-0.241
CTCCGTCC	0.307
GGTTAACA	0.0261
AAAGTTCT	0.149
AACGGAGA	0.359
ACTTATAG	0.0142
CATCCGAA	0.151
ATACAAAC	0.298

Sequence	PBM E-score
CCTTAGGA	-0.0422
AAAGTATA	0.214
GGGTCCGA	0.295
AAAATAAA	0.347
CCCCGAGC	0.163
ATTCGGCG	-0.0582
ATGACAAT	0.198
AGGAAAGG	-0.294
ATATGCAC	0.133
CGGACTGC	0.377
GAAACAAC	0.107
CAGTTGTA	0.00162
ATATAAAT	0.325
CACCGGCC	-0.231
ACTACTCC	0.226
AGAGTCCA	-0.0986
GTCACGAC	-0.0628
CAGGTGAC	-0.157
AGCTATGC	-0.227
GATTGAAA	0.303
CGGTCCGA	0.264
AGACGAGG	-0.182
ATATAGGA	0.0279
ATTACGGC	-0.0212
AATTTTAT	0.317

Sequence	PBM E-score
AAAGATTA	0.306
ATCCGGCG	-0.00912
CTTCGGTA	0.0563
CAGTTGAA	-0.00817
CCTCGGAA	0.215
ACTACAAG	0.0409
AGCCGGAG	0.371
CCAGTCCG	0.222
ATAACGGG	0.0139
AAACCCCG	0.441
ACGCGGAC	0.302
CAAACAAA	0.161
GATATTGA	0.234
AACTAGTC	0.0497
CCGGAGAA	0.397
GAATTTAC	0.0497
GACTCCTA	0.0134
CGTAATAA	0.0956
GCTCGCAA	-0.101
GATCGGAA	0.159
CACGGAGA	0.355
CAAAATTA	0.241
AGCAGTTC	0.0132
CGGACATC	0.406
GACTGGGC	-0.0754

Sequence	PBM E-score
CAGACTGC	-0.135
AATCCGAC	0.0553
CGTCAAGA	-0.239
GTACCGGA	0.342
CTCCGAGA	0.459
TGCCTACA	-0.15
GTTTCCAA	0.0451
ACCCGGTC	-0.124
GGCTAATA	0.17
CCCCAGGC	-0.303
GATCCGGC	0.0532
ACAGTTCG	0.183
CATCCGGA	0.292
AAAAGTCA	0.15
TAGGTACA	-0.0499
AGCGGAGC	0.137
CCCTTCAA	-0.068
CTTGAATA	0.0931
CCCGTGCC	-0.126
AGTCGGAG	0.316
GCCCGCAA	-0.0979
GTCATACA	0.226
ACATATAT	0.266
ATTGAAAA	0.213
CTAACGGC	0.0477

Sequence	PBM E-score
AAATGATA	0.337
GAGTCCAC	-0.108
CCGACCCA	0.0491
CAGACGAA	0.298
CAATTCCG	0.305
CATCTGAA	0.0794
CTGTCCTA	-0.0818
GGTTCGAA	0.14
CCCGATCA	-0.133
AAATTGCA	-0.0262
CACACTCC	0.158
AAAAGGCA	0.114
ACCCGGAA	0.197
CTAATTTA	0.175
GAGGCTAC	-0.349
CCGGCCGA	0.0979
CGGTACTC	-0.0748
CCGGAGCC	0.396
CGACTTTA	0.166
AGCGGAGA	0.325
GACTCCAC	0.0104
CTACCGGA	0.222
ATATCTCC	0.341
ATAAAATC	0.162
ATGAATAC	0.132

Sequence	PBM E-score
AATTCCGG	0.337
ACGCTGTA	-0.0391
AGTCCAGA	0.0785
ACGTATAG	0.0316
TAAACGAA	0.263
CACGGAGC	0.354
GGCGTTGA	-0.134
AGGATCGG	-0.00265
CACGGAGG	0.0312
GCCCGGTA	-0.187
CGACATCA	0.143
TACTCGGA	0.324
CGCCGGGA	-0.203
CATCTCCA	-0.036
GTCCCGCA	-0.159
ATTCTCCG	0.409
CTTCCGGC	0.0877
AAACTATT	0.24
AAACAGTC	-0.179
CAGGGAGC	-0.326
CTAATAAC	0.14
CTTCCGTA	0.181
TATTAATA	0.167
ACTACAAC	0.266
GCTAGTAC	-0.14

Sequence	PBM E-score
ATTGAATA	0.315
AAACCTTA	0.203
CTCAGCTA	-0.13
CATGCGTA	-0.0829
AGGTCCGC	0.286
AGTCCGGA	0.487
CCTCCGCC	-0.221
AGACTTAA	-0.137
CTCCGATA	0.432
CCGGAACA	0.304
ATAGTCCA	0.0136
ACAGGAGA	-0.137
AAACGGTA	0.0446
GTCCGCAA	0.298
CCGAGTAG	0.112
AGGGGCGG	-0.158
GCGCTAAC	-0.0641
TCCGGCAA	0.33
GTTTATTA	0.302
AACAGAGA	-0.0653
ATTCCGGA	0.42
CGTCAACG	0.0766
ATCCGGTG	0.0918
AGAGTATA	0.00921
ACTTCGGC	0.14

Sequence	PBM E-score
ACGGACCA	0.277
AACACTAT	0.266
ATCAATTC	0.135
TCTCAGAA	-0.12
AAATAATA	0.311
ACGGACAC	0.0824
AGGGACTC	-0.186
AAACCCCC	-0.346
ATCGATCA	0.0202
ATTATAAA	0.275
TTACGGAA	0.198
AATAATAC	0.202
ATTAAATA	0.315
AACTAGGA	0.0329
AGCTCCGA	0.464
CTAGGCCA	-0.145
ATTTCAGC	0.137
CAAACTCA	0.0357
GTTGAAAA	0.104
CTCATAGC	-0.0832
CTACAAAC	0.0828
CGCTCCGA	0.317
TGAAAGCA	0.148
ATTACTCC	0.318
TGTTATAA	0.299

Sequence	PBM E-score
CTGAACAC	-0.0309
TATAAATA	0.343
CAAGTTGC	0.0786
CTGAAGAC	-0.0142
TCCGTTAA	0.326
ATTCTCCC	-0.0729
CGGAGAAG	0.36
TTACGTAA	-0.0108
CGAGAGCC	-0.161
TCAGGAGA	0.0262
ACGGTCGA	-0.135
CAGCTGAA	-0.109
ACCGGAGG	0.133
AGGGGATC	-0.134
AAACGCGC	-0.123
GCAACTCA	0.0595
GCTTCTTA	0.0688
CAAACTCC	0.356
CACCGGCG	0.117
ACAGCAAA	0.127
AATTTAAG	0.218
TAACTCCA	0.143
CTGGTTTA	-0.0882
CTAGGTGA	-0.168
TCCCCGGA	0.364

Sequence	PBM E-score
AATCGGGC	-0.0945
CTCGTTAA	0.1
AGCCAAAT	0.14
AATTCGGA	0.396
AGCAATTG	0.175
CAATATCA	0.188
TAATGATA	0.317
AAGATCAA	0.0587
GTATAAGA	0.103
CTACACAG	-0.108
GAGAATGC	0.0169
GACTTCAC	-0.00592
GCAGAGGA	-0.102
CTCGTTCA	-0.205
TTAATAAA	0.341
AGGAGTCC	0.202
CCATATAG	-0.0893
ACGGTATA	-0.115
GCTCAAGA	-0.148
ATTAGACC	-0.183
ACCCCCGA	-0.118
TAGTCCGA	0.48
AAACAAAA	0.197
AAAACTAG	0.0495
ACGGAGAA	0.362

Sequence	PBM E-score
AAAATAAC	0.12
GTCGGAAC	0.134
GAGTGATA	0.13
GCGTACTA	-0.0972
GGGAGATA	-0.144
CCGAGAAA	0.339
CACAAACG	0.127
CCCGAAAA	0.177
CCACCGGC	0.0248
ATGCCCCC	-0.387
TCCGTCCA	0.316
AAGTCCGT	0.487
AAGCATAC	0.164
AAATTCCG	0.337
CTGGTAAA	0.141
GGAACTCA	-0.0534
AAGAGTCG	0.00242
GACTTATC	-0.0236
ATACAATA	0.299
CGTTTATC	0.171
GGCTCATA	-0.0389
GCCGTGTA	-0.196
ACAGACAA	0.294
AATCGCAT	0.0231
CGCAGCTA	-0.0718

Sequence	PBM E-score
GTTTTAAA	0.296
CGCTCGGA	0.29
AAACTCCA	0.297
CAAGTTTA	0.0197
AACAATAA	0.192
CAATATGA	0.181
ACAGAACG	-0.0202
AACAAATG	0.159
ACGGAGTC	0.46
ATCCGACA	0.0788
AGTTAATA	0.331
CCGCCTAG	-0.166
GAATATAA	0.153
AAGGCTAA	0.0404
CCGTACTA	0.297
GGTAATAA	0.188
GCTCATGA	-0.172
TCAACGGA	0.246
AATAATAA	0.304
AGCCACCG	-0.122
